Screening data deposited in PubChem by National Center for Advancing Translational Sciences (NCATS).
MCF10A rereplic – inducers of DNA re-replication in MCF 10A breast cells; MCF 10A DNA re-replication, Hoechst nuclear intensity, 48 h; Potency, µM (series often up to 46.1 µM), inactives show at the top dose activity, positive = re-replication, actives largely listed as activators; hit rate 2.9% among 350,000; AID 624296; also: potency is read from the fitted curve at half-maximal effect; % of control where 0% means no effect; nearly all actives have a fitted effect of over 50% in size
IL1B secr inh – inflammasome signaling inhibition, IL-1 beta readout | THP-1 LPS/ATP IL-1B secretion, AlphaLISA, 16 h; active compounds read low | activity change, % at 57.5 µM | hit rate 4.7% among 360,000; in the data active = activity change below about -50%; inconclusive = mostly about -30% to -49%; also: % is scaled to controls: 0 for no effect and ±100 for the full control effect
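Secreted IL-1B measured by AlphaLISA bead assay after 16 h compound exposure of THP-1 cells; compounds (final up to 57.5 uM) added 1 h before LPS (250 ng/mL) and ATP (1.25 mM) stimulation; lower signal means less secretion.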
KB-V1 MDR tox – KB-V1 MDR subline cytotoxicity | KB-V1 MDR cells viability, CellTiter-Glo, 72 h | hit rate 3.4% among 400,000 | Potency, µM (titrated, usually from 46.1 µM), usual class: cytotoxic; also: potency is read from the fitted curve at half-maximal effect; % is scaled to controls: 0 for no effect and ±100 for the full control effect; nearly all actives have a fitted effect of over 60% in size
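Cytotoxicity via CellTiter-Glo luminescence after 72 h compound exposure at 37 degrees C. Cells: drug-selected KB-V1 line, DMEM phenol-red free plus 10% FBS. Compounds tested at multiple concentrations; normalized data fitted to concentration-effect curves.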
SW480 rereplic – DNA re-replication induction in SW480 cells; SW480 DNA re-replication, Hoechst DNA content imaging, 48 h; Potency, µM (top dose mostly 46.1 µM), for the others: at the highest dose re-replication activation, most hits filed as activators; hit rate 1.8% among 340,000; also: potency is read from the fitted curve at half-maximal effect; % of control where 0% means no effect; nearly all actives have a fitted effect of over 55% in size
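250 cells/well; 23 nL cpd via pin tool; 48 hr, 37 C, 5% CO2; Hoechst 40 min; imager read of total nuclear intensity, ex 405/em 500-530 nm.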
KB-3-1 cytotox – KB-3-1 parental cell cytotoxicity. Potency, µM (titrated, usually from 46.1 µM), most hits filed as cytotoxic. KB-3-1 viability, CellTiter-Glo ATP luminescence, 72 h. AID 1347075. hit rate 1.4% among 400,000; also: potency is read from the fitted curve at half-maximal effect; % is scaled to controls: 0 for no effect and ±100 for the full control effect; nearly all actives have a fitted effect of over 60% in size
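72 h, 37 °C compound treatment of KB-3-1 parental cells; CellTiter-Glo added, 10 min, luminescence read. Data corrected against DMSO-only plates and normalized before curve fitting.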
* = called active by the depositor; i = inactive; ? = inconclusive; nt = no result shown; [ ] = dose if it differs, or a comment. Most compounds without a hit are left out; they make up all but 9.9% or so of the library. Unless noted, calls follow the shape of the dose curve; as a rule, active = well fitted curve in the direction sought with a large enough effect; inconclusive = small, poorly fitted or top-dose-only effect, or another doubt; inactive = no such curve, though single readings can be large; an effect the other way counts as inactive or inconclusive.

SMILES	MCF10A rereplic	IL1B secr inh	KB-V1 MDR tox	SW480 rereplic	KB-3-1 cytotox
Cc1ccccc1CSCCNC(=O)c1ccccc1	9%	-13	16µM*	1%	i
O=C(COC(=O)c1ccccc1Br)Nc1ccccc1F	-3%	4	i	-12%	i
O=C(c1cc(-c2ccncc2)nc2ccccc12)N1CCN(c2ccccn2)CC1	10µM*	8	?	18µM*	13µM*
O=C1NC[C@@H](CCCCN2CCN(CCc3ccc(O)cc3)C(=O)C2=O)N(CCc2ccc(O)cc2)C1=O	nt	25	i	nt	i
Cn1c(NCCCN2CCOCC2)nc2c1c(=O)n(Cc1ccc(Cl)c(Cl)c1)c(=O)n2C	?	-23	15µM*	1%	i
CN(C)C(=O)c1ccc(NC(=O)c2cccc(S(=O)(=O)N3CCN(Cc4ccccc4)CC3)c2)cc1	6%	-2	i	-3%	i
CCOC(=O)c1oc2ccc(CNC3CCCCC3)c(Cl)c2c1C	16µM*	-82*	i	?	i
COc1cccc(C(=O)OCC(=O)NC(C)CCc2ccccc2)c1O (centres undefined)	0%	-2	i	-18%	i
CN1CCN(/C=N/c2c(C#N)cnn2Cc2ccccc2)CC1	-2%	3	10µM*	-4%	i
COc1ccc(OC)c(CNc2ncnc3onc(-c4ccc(Cl)cc4)c23)c1	nt	nt	8.2µM*	nt	5.8µM*
Cc1cccc(CS(=O)(=O)c2ncc(Cl)c(C(=O)NCc3ccccc3)n2)c1	13µM*	-97*	i	?	i
Cn1c(SCc2ccc(C(C)(C)C)cc2)nnc1C1COc2ccccc2O1 (centres undefined)	21µM*	-16	i	?	?
CCc1cccc(CC)c1NC(=O)C(Cc1ccccc1)NS(=O)(=O)c1cccc2nsnc12 (centres undefined)	nt	nt	?	nt	i
O=C(Cn1nc(CNc2ccc(Br)cc2)[n+]2c1CCCCC2)c1ccc([N+](=O)[O-])cc1	7%	-61*	i	-7%	13µM*
COc1ccc(C(=O)NCC(c2cccnc2)N2CCN(c3ccccc3)CC2)cc1OC (centres undefined)	9%	21	i	2%	5.2µM*
COC(=O)C1=C(C)NC2=C(C(=O)CCC2)C1c1ccc(-c2ccsc2C(=O)OC)o1 (centres undefined)	7%	44	i	-4%	i
CC(C)CC(C(=O)O)N(Cc1ccccc1)Cc1ccccc1 (centres undefined)	-4%	22	i	-1%	i
CCOc1ccc(NS(=O)(=O)c2cccc(C(=O)N3CCN(C/C=C/c4ccccc4)CC3)c2)cc1	?	?	6.5µM*	5%	18µM*
CC1(C)Oc2ccc3ccc(=O)oc3c2/C(=C/Nc2ccccc2)C1=O	?	-59*	?	?	i
C[C@@H]1CCC(=O)N(CC[C@H](N=[N+]=[N-])c2ccccc2)CC1	0%	21	?	-19%	i
Cc1cc(C(=O)NNc2ccccc2F)no1	9.2µM*	3	i	18%	i
COc1ccccc1CNC(=O)c1c(N)n(CCCN2CCOCC2)c2nc3ccccc3nc12	?	?	?	?	i
Cc1cccc(OCCCCc2c(C)n[nH]c2C)c1C	?	-10	16µM*	-4%	?
Cc1cc(C)c(C)c(C(=O)CSc2nnc(-c3ccc4[nH]c(C)c(C)c4c3)o2)c1C	13µM*	?	?	?	i
CSCCC(C(=O)NCc1ccccc1)n1c(C2CCN(C(C)=O)CC2)nc2ccccc21 (centres undefined)	nt	-52*	i	nt	?
SMILES	MCF10A rereplic	IL1B secr inh	KB-V1 MDR tox	SW480 rereplic	KB-3-1 cytotox
CCN(CC)c1ccc2c(c1)OC(N)=C(C#N)C2c1cccnc1 (centres undefined)	?	-101*	0.29µM*	0.18µM*	0.041µM*
CC(=O)c1sc(NC(=O)c2ccccc2)nc1-c1ccccc1	0.65µM*	0	i	-56%	i
CC(C)(C)Nc1c(C2CCNCC2)nc2c(OCc3ccccc3)cccn12	nt	?	i	nt	i
CN(CCCS(=O)(=O)[O-])c1ccc(/C=C/c2ccc3ccccc3[n+]2C)cc1	-2%	10	i	-5%	?
CCOC(=O)N1CCN(CCC(=O)c2ccc(Br)cc2)CC1	?	-10	i	?	i
N#C/C(=C/c1ccc(-c2cc([N+](=O)[O-])ccc2Cl)o1)C(N)=O	?	?	12µM*	?	i
COC(=O)[C@@]12C[C@@H](CC(=O)NCCC(C)C)C(=O)N(Cc3cccc4ccccc34)C1=CCC(C)(C)C2	nt	-20	21µM*	nt	21µM*
COc1cccc(/C=C/C(=O)Nc2ccc(OC)nc2)c1	-8%	-2	18µM*	-7%	?
CN(CC(=O)Nc1ccc(Cl)cc1)C(=O)c1cccc(S(=O)(=O)N2CCN(Cc3ccccc3)CC2)c1	?	?	?	10%	16µM*
COc1cccc(NC(=O)CN(C)C(=O)c2ccc(OCC3CCCO3)cc2)c1 (centres undefined)	3%	-3	i	-2%	i
Cc1ccc(NS(=O)(=O)c2cccc3nsnc23)cc1	4%	23	i	-5%	i
COc1ccc(OC)c(CNC(=O)c2cc(S(=O)(=O)N3CCC(C)CC3)cn2C)c1	nt	nt	?	nt	i
COCCNCC(=O)Nc1ccc(OC(F)(F)F)cc1	1%	-3	i	4%	i
COc1cccc(CNC(=O)c2cccc(S(=O)(=O)N3CCN(Cc4ccccc4)CC3)c2)c1	6%	-8	15µM*	-3%	i
O=S(=O)(c1ccccc1)N(CC1CO1)c1cccc2ccccc12 (centres undefined)	?	-69*	i	21µM*	i
Cc1nnc(SCC(=O)N2CC(=O)Nc3ccccc32)n1-c1ccccc1	9%	-5	i	3%	i
O=C(Nc1nc2ccccc2[nH]1)c1cccc(Cl)c1	-4%	-3	i	-3%	i
CC1(C)Cc2c(C#N)c(NCCc3ccccc3)nc(-c3ccco3)c2CO1	15µM*	?	?	6.5µM*	?
NC(c1csc(Nc2ccc(C(F)(F)F)cn2)n1)C1CCCCC1 (centres undefined)	nt	-66*	?	nt	?
CCC(c1nc2ccccc2[nH]1)n1c(=O)c(-c2ccco2)nc2ccccc21 (centres undefined)	nt	-66*	?	nt	i
CCOC(=O)CC(=O)CSc1nc(-c2ccc3c(c2)OCO3)cc(C(F)(F)F)c1C#N	6.3µM*	64	i	?	i
COc1ccc(-c2oc3ccccc3c2C#Cc2cncn2C)cc1	18µM*	?	?	?	i
C=C(C)CC(NCCc1ccccc1)c1ccco1 (centres undefined)	-9%	-17	i	5%	i
